Sampled rows, rich in hits. Any-hit rate of the full collection: about 19%.
TDP1 cell noCPT – qHTS for Inhibitors of human tyrosyl-DNA phosphodiesterase 1 (TDP1): qHTS in cells in absence of CPT. 420,000 compounds, 15% hits. Potency, µM (series often up to 46.2 µM), usual class: inhibitors. DT40 Tdp1-/- hTDP1 cells, no CPT, ATP luminescence, 48 h; also: nearly all actives have a fitted effect of over 55% in size
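Luminescent ATP content (CellTiter-Glo) served as the growth readout. Knockout chicken DT40 cells expressing human TDP1 were exposed to compounds without camptothecin for a minimum 48 hr at 37 °C.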
VP16 counter – inhibits Gal4-VP16 luciferase reporter, ROR gamma counter-screen. AID 2546. Drosophila S2 Gal4-VP16 UAS-luciferase, luminescence, 20 h. Potency, µM (series often up to 53.6 µM), actives largely listed as inhibitors. 310,000 compounds, 3.5% hits;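 also: Gal4-VP16 expression switched on by copper sulfate through the metallothionein promoter; nearly all actives have a fitted effect of over 50% in size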
RORgamma inh – blocks mouse ROR gamma transcriptional activity; P51450; Drosophila S2 Gal4-RORgamma UAS-luciferase reporter, 20 h; Potency, µM (titrated, usually from 53.6 µM), hits mostly inhibitors; 310,000 compounds, 5.4% hits; AID 2551; also: nearly all actives have a fitted effect of over 60% in size
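Stably transfected Drosophila Schneider cells are the test system, with ROR gamma fused to Gal4 and luciferase under UAS control; luminescence is read after 20 hr of 700 uM copper sulfate induction at ambient temperature.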
TDP1 block – TDP1 (human) enzyme inhibition. 350,000 compounds, 0.28% hits. recombinant TDP1, AlphaScreen DNA substrate cleavage. Potency, µM (doses to about 130 µM), most hits filed as inhibitors. Q9NUW8; also: nearly all actives have a fitted effect of over 40% in size
Target sequence (Q9NUW8 whole entry, looked up): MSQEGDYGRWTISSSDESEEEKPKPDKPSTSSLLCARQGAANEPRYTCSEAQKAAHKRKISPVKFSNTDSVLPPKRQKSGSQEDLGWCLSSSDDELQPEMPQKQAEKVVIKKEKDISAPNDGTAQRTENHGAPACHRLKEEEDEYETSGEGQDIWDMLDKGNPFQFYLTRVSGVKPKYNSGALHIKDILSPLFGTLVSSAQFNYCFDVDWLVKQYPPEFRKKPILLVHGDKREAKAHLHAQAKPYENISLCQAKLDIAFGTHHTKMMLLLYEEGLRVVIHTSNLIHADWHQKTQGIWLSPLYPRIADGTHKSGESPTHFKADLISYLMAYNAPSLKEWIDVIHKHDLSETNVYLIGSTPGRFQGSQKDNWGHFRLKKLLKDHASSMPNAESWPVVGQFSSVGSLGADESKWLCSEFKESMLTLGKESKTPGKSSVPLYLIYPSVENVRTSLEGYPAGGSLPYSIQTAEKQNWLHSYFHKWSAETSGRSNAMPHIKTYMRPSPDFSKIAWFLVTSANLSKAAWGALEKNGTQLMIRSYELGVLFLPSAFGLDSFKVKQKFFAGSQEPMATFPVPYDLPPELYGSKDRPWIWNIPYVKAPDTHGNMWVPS
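Signal: AlphaScreen proximity between streptavidin donor and anti-FITC acceptor beads on intact substrate. Reaction: Tdp1 1 nM, substrate 15 nM final, 5 min RT after 15 min compound preincubation.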
DT40 TDP1 CPT – DT40-hTDP1 cell growth loss with CPT; 420,000 compounds, 12% hits; Potency, µM (doses to about 46.2 µM), hits mostly inhibitors; chicken DT40 Tdp1-/-;hTDP1 cells + 20 nM CPT, ATP luminescence, 48 h; also: nearly all actives have a fitted effect of over 55% in size
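Cell growth measured by CellTiter-Glo luminescence after a minimum 48 h, 37 C compound exposure with 20 nM CPT in Tdp1-knockout DT40 cells stably expressing hTDP1, seeded 400/well; qHTS titration format.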
Large screens that a line does not name were inactive. Calls follow the shape of the dose curve; as a rule, active = well fitted curve in the direction sought with a large enough effect; inconclusive = small, poorly fitted or top-dose-only effect, or another doubt; inactive = no such curve, though single readings can be large; an effect the other way counts as inactive or inconclusive.

NC(=O)CC(NC(=O)c1ccccc1)c1ccc(N2CCN(c3ccc(F)cc3)CC2)c([N+](=O)[O-])c1 (configuration not stated)	TDP1 cell noCPT 8.2µM, VP16 counter 22.4µM, DT40 TDP1 CPT 18.4µM (no result: TDP1 block)
COc1ccc2nc(NC(=S)N(C)C)sc2c1	TDP1 cell noCPT 4.61µM, DT40 TDP1 CPT 4.61µM
Cc1ccc(S(=O)(=O)N2C[C@H]3[C@H]4C(=O)N(c5ccccc5)C(=O)[C@H]4C[C@H](OC(=O)NCc4ccco4)[C@@]3(O)C2)cc1	none (no result: VP16 counter, RORgamma inh, TDP1 block)
CCN(c1ccccc1)S(=O)(=O)c1ccc(NC(=S)NC(=O)c2ccc(Br)o2)cc1	TDP1 cell noCPT inconclusive, VP16 counter 16µM, RORgamma inh 4.5µM, DT40 TDP1 CPT inconclusive
Cc1[nH]c2ccc(C(=O)Nc3ccc(F)cc3)cc2c1C	TDP1 cell noCPT inconclusive, DT40 TDP1 CPT inconclusive (no result: VP16 counter, RORgamma inh)
CC(=O)NCCNc1nc2c(-c3ccc(C)cc3)nnn2c2ccccc12	none (no result: VP16 counter, RORgamma inh)
COCCCNC(=O)c1c[nH]c2ccc(S(=O)(=O)N(C)c3ccccc3C)cc2c1=O	TDP1 cell noCPT inconclusive, DT40 TDP1 CPT inconclusive (no result: TDP1 block)
COc1ccc(OC)c(CCNC(=O)c2ccc(CS(=O)Cc3ccc(Cl)cc3)o2)c1 (configuration not stated)	TDP1 cell noCPT inconclusive, DT40 TDP1 CPT 23µM
CC1CCN(S(=O)(=O)c2ccc3c(c2)oc(=O)n3CC(=O)NCc2ccc(F)cc2)CC1	TDP1 cell noCPT 8.2µM, DT40 TDP1 CPT 12µM (no result: VP16 counter, RORgamma inh)
N=c1oc2ccccc2cc1-c1nc(-c2ccc(Cl)cc2)cs1	VP16 counter inconclusive, RORgamma inh inconclusive
CC(C)NC(=O)N(C)C[C@H]1Oc2c(NS(=O)(=O)c3ccc(F)cc3)cccc2C(=O)N([C@H](C)CO)C[C@@H]1C	none (no result: VP16 counter, RORgamma inh)
Cc1cc(Cl)ccc1OCC(=O)OCC(=O)NCCNC(=O)COC(=O)COc1ccc(Cl)cc1C	none (no result: VP16 counter, RORgamma inh, TDP1 block)
CCOC(=O)c1cc(-c2ccc(Cl)cc2)nc2c1c(C)nn2CCC#N	TDP1 cell noCPT inconclusive, DT40 TDP1 CPT inconclusive
CCCCOC(=O)c1ccc(Nc2nc3ccccc3c3nnc(C)n23)cc1	TDP1 cell noCPT 21µM, DT40 TDP1 CPT 16µM (no result: VP16 counter, RORgamma inh)
Cc1cc(NS(=O)(=O)c2ccc(NC(=S)NC(=O)c3ccc(Br)cc3)cc2)no1	RORgamma inh inconclusive
O=C(NNC(=O)c1ccc2ccccc2n1)c1ccc(O)cc1	TDP1 cell noCPT inconclusive, DT40 TDP1 CPT inconclusive (no result: VP16 counter, RORgamma inh)
COC(=O)c1[nH]c(=O)c2ccccc2c1O	DT40 TDP1 CPT 2.6µM
O=C(C1CCCN(S(=O)(=O)c2ccc(Br)s2)C1)N1CCN(c2cccc(Cl)c2)CC1 (configuration not stated)	TDP1 cell noCPT 21µM, DT40 TDP1 CPT 16µM (no result: VP16 counter, RORgamma inh)
CCN1CCN(c2ncnc3c2cnn3-c2ccc(C)c(Cl)c2)CC1	none (no result: VP16 counter, RORgamma inh)
Cc1cc(C(=O)COC(=O)c2cccnc2Cl)c(C)n1-c1c(C)n(C)n(-c2ccccc2)c1=O	none
O=C(O)c1ccc2oc(=O)c(S(=O)(=O)c3ccc(F)cc3)cc2c1	none (no result: TDP1 block)
O=[N+]([O-])c1ccc(/C=N/n2c(COc3ccccc3)n[nH]c2=S)cc1	RORgamma inh 7.1µM
COc1ccccc1N(C)S(=O)(=O)c1ccc(C(=O)Nc2nnc(C)s2)cc1	none (no result: VP16 counter, RORgamma inh)
CCOC(=O)CNC(=O)Nc1cc(C(=O)NCc2cccc(F)c2)ccc1N1CCCC1	none (no result: VP16 counter, RORgamma inh)
O=[N+]([O-])c1cccc(C2Nc3cccc4cccc(c34)N2)c1	TDP1 cell noCPT 21µM, DT40 TDP1 CPT inconclusive
CC(C)CN(C(=O)c1cccc(F)c1)c1c(N)n(CC(C)C)c(=O)[nH]c1=O	none
Cc1ccc(S(=O)(=O)N2CCCOC2CNC(=O)C(=O)NC2CCCCC2)cc1 (configuration not stated)	TDP1 cell noCPT inconclusive, RORgamma inh inconclusive
Nc1cc(=O)[nH]c(=O)n1-c1cccc(F)c1	none
COc1cccc(/C=N/NC(=O)CN(C2=NS(=O)(=O)c3ccccc32)c2ccccc2)c1	none
O=C(C1=C[C@H](c2ccccc2)C[C@H](OCCCCO)O1)N1CCOCC1	none
COc1ccccc1CN(C)C(=O)c1ccccc1SCC(=O)N1CCCC1	DT40 TDP1 CPT inconclusive (no result: VP16 counter, RORgamma inh)
Cc1cc2cc(CN(CC3CCCO3)C(=O)c3cnccn3)c(=O)[nH]c2cc1C (configuration not stated)	none
CC(NC(=O)c1ccccc1NC(=O)CN1CCN(c2ccccc2O)CC1)c1ccccc1 (configuration not stated)	TDP1 cell noCPT inconclusive, DT40 TDP1 CPT inconclusive (no result: VP16 counter, RORgamma inh)
O=C(Cn1cc2c(n1)CCCC2)Nc1ccccc1Cl	none
Cc1cc2c(cc1S(N)(=O)=O)S(=O)(=O)CCC2	none
Cn1c(C(=O)NCc2ccccn2)cc2c(=O)n(C)c3ccccc3c21	TDP1 cell noCPT inconclusive, DT40 TDP1 CPT 0.581µM
Cc1cccc(NC(=O)COc2ccc(-c3nn(C)c(=O)c4ccccc34)cc2)c1	TDP1 cell noCPT 16.4µM, DT40 TDP1 CPT 11.6µM
Cn1cccc1/C=N/NC(=O)Cc1cccc2ccccc12	TDP1 cell noCPT 11.6µM, VP16 counter 14.1µM, RORgamma inh inconclusive, DT40 TDP1 CPT inconclusive
CCN1C(=O)c2ccccc2S(=O)c2ccc(C(=O)N3CCN(c4cc(Cl)ccc4C)CC3)cc21 (configuration not stated)	TDP1 cell noCPT 23µM, DT40 TDP1 CPT inconclusive (no result: VP16 counter, RORgamma inh)
CSCC[C@H](N)C(=O)NC[C@H]1O[C@@H](n2cnc3c(N)ncnc32)[C@H](O)[C@@H]1O	none (no result: VP16 counter, RORgamma inh)
COc1ccc(/C=C2\C(=O)ON=C2c2ccccc2)cc1	TDP1 cell noCPT 21µM, DT40 TDP1 CPT inconclusive (no result: TDP1 block)
COc1cc2c(cc1OC)C(COc1ccc(C(C)C)cc1)N(C(=O)COc1ccccc1)CC2 (configuration not stated)	TDP1 cell noCPT inconclusive, DT40 TDP1 CPT inconclusive (no result: VP16 counter, RORgamma inh)
CCOc1ccccc1NC(=O)c1ccc2c(Cl)c3c(nc2c1)CCCC3	TDP1 cell noCPT 23µM, DT40 TDP1 CPT inconclusive (no result: VP16 counter, RORgamma inh)
COc1ccc(C(=O)NCC(=O)N/N=C/c2ccco2)cc1OC	DT40 TDP1 CPT inconclusive
CCOC(=O)CNC(c1ccccc1)c1cc(Br)ccc1NC(=O)CCN1CCOCC1 (configuration not stated)	TDP1 cell noCPT 0.82µM, VP16 counter 8.91µM, RORgamma inh inconclusive, DT40 TDP1 CPT 2.06µM
CC(=O)Nc1ccc2c(=O)n(-c3ccccc3)sc2c1	TDP1 cell noCPT 3.3µM, DT40 TDP1 CPT 2.6µM (no result: VP16 counter, RORgamma inh, TDP1 block)
CCCCc1ccc(NC(=O)CN(C)CC(=O)Nc2ccccc2Cl)cc1	TDP1 cell noCPT 23µM, DT40 TDP1 CPT inconclusive (no result: TDP1 block)
CCC(C)(C)c1ccc(OCCCC[n+]2cccc(C)c2)c(C(C)(C)CC)c1	TDP1 cell noCPT 0.92µM, VP16 counter 13µM, RORgamma inh inconclusive, DT40 TDP1 CPT 0.58µM
Cc1cccc(NC(=S)NC(C)C(c2ccccc2)N2CCN(C)CC2)c1C (configuration not stated)	TDP1 cell noCPT 25.9µM, RORgamma inh 11.2µM, DT40 TDP1 CPT inconclusive
COc1ccccc1NS(=O)(=O)c1cccc(C(=O)N(C)Cc2cccs2)c1	TDP1 cell noCPT 23µM, DT40 TDP1 CPT 23µM
CC(=O)c1c(C)[nH]c(C(=O)OCn2nnc3ccccc3c2=O)c1C	TDP1 cell noCPT 16.4µM, DT40 TDP1 CPT 16.4µM
CC(C)Cn1c(SCC(=O)NCCCN2CCCC2=O)nc2ccccc21	none (no result: VP16 counter, RORgamma inh)
COc1ccc(CCN2C(=O)CN(C3CCCCCC3)C(=O)C2c2ccc(Cl)cc2)cc1OC (configuration not stated)	TDP1 cell noCPT 18µM, DT40 TDP1 CPT inconclusive (no result: VP16 counter, RORgamma inh)
Cc1cccc(C)c1NC(=O)C1(C)CSCC(=O)N1Cc1cccc(F)c1 (configuration not stated)	none (no result: VP16 counter, RORgamma inh, TDP1 block)

Compound activity from PubChem BioAssay.
